± gives the standard deviation.

The subject of this test is MILI (PIWIL2) piRISC loaded with piRNA #1 (26 nt). The test is described as follows: pre-steady-state target cleavage rate (min^-1); guide: piRNA #1 5'p-UGAGGUAGUAGGUUGUAUAGUAUCCA; MIWI and MILI are mouse PIWI proteins and EfPiwi is from a freshwater sponge; tags in brackets are library labels; higher = faster piRNA-guided slicing of the target. The conditions noted are these: auxiliary factor: 500 nM mouse GTSF1. Summed up: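 Cleave-'n-Seq: a transcribed, DNA-blocked target RNA library (0.1 nM) was mixed with 1 nM active affinity-purified piRISC carrying one synthetic guide, with or without 500 nM GTSF1 partner protein, in HEPES–potassium acetate buffer at 33 °C for 0–8 or 0–960 min. Uncleaved targets were sequenced and normalised to depth and to weakly complementary targets. Three trials were pooled, and k3 was capped at 0.0001 min^-1. The pre-steady-state cleavage rate came from a burst-and-steady-state fit.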
For GGAGACCUUACUUUACAACCUACUUCCUCA, the “pre-steady-state target cleavage rate” value was determined as 0.0347 ± 0.011.

On to GGAGACCUAUCUAUACAACCAAGUACCUCA, for which the “pre-steady-state target cleavage rate” value amounted to 0.00317 ± 0.0031.

With GGAGACCUAACUAAUCAACCUACUACCUCA, the “pre-steady-state target cleavage rate” value stood at 0.0719 ± 0.016.

On to GGAGACCUAACUAUUCAACCUACAACCUCA, for which the “pre-steady-state target cleavage rate” value was 0.129 ± 0.021.

GGAGACCAUACUAUAGAACCUACUACCUGA: the “pre-steady-state target cleavage rate” value is 0.00906 ± 0.0046.

Take GGAGUGGAAACUAUAGAACCUACUACCUCA: the “pre-steady-state target cleavage rate” value turned out to be 0.204 ± 0.014.

Consider GGAGACCUAUGUAUAGAACCUACUACCUGA, for which the “pre-steady-state target cleavage rate” value stood at 0.00583 ± 0.0025.

GGAGACCUAUGAUUAACAACCUACUACCUCA: the “pre-steady-state target cleavage rate” value was found to be 0.00416 ± 0.0022.

For GGAGUGGUUACUAUAGAACCUACUACCUCA, the “pre-steady-state target cleavage rate” value came to 0.175 ± 0.014.

GGAGACCAUACUAUUCAACCUACUACCACA: the “pre-steady-state target cleavage rate” value amounted to 0.189 ± 0.023.

With GGAGACCUUACUAAUGAACCUACUACCUCA, the “pre-steady-state target cleavage rate” value is 0.00805 ± 0.0017.

In the case of GGAGACCAUACUUUACAACCUACUACCACA, the “pre-steady-state target cleavage rate” value was found to be 0.226 ± 0.023.

With GGAGACCUAUGUAUACUACGUACUACCUCA, the “pre-steady-state target cleavage rate” value is 0.00798 ± 0.0023.

Regarding GGAGACCUUCCUAUACAACCUACUACCUCA, the “pre-steady-state target cleavage rate” value was 0.113 ± 0.027.

In the case of GGAGAGGAAUGUAUACAACCUACUACCUCA, the “pre-steady-state target cleavage rate” value is 0.0539 ± 0.0062.

With GGAGACCUAACUAUACAACCUACUACUCA, the “pre-steady-state target cleavage rate” value is 0.141 ± 0.033.

The values above are taken from the supplement of paper PMC10338343.
